# Laboratory results as given in PubChem BioAssay.
# “And” between values parts separate entries of the source, which are not always exact repeats. Identical values can stand only once.
# Assay: growth inhibition, single agents and combos, HTB85, cell-based, BGB or cisplatin IC20 combos, synergistic combos for chromothripsis tumors (AID 1671453);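 also: cells exposed for 96 hours before readout; 0% = vehicle DMSO and 100% = high DMSO killing control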
# Details: HTB85 osteosarcoma cells, drug combinations, measured here: with cisplatin IC20, at 0.5 µM, stronger effect = higher value
row,SMILES,inhibition
1,O=C(O)P(=O)(O)O,20.5%
2,C[C@H]1COc2c(C3(N)CC3)c(F)cc3c(=O)c(C(=O)O)cn1c23,-17.4%
3,Nc1nc2c(ncn2CCC(CO)CO)c(=O)[nH]1,-24.9% and -1.09%
4,CN(C)/N=N/c1nc[nH]c1C(N)=O,-17.3% and -45.8%
5,CC1CCc2cc(F)cc3c(=O)c(C(=O)O)cn1c23 (configuration not stated),-16.2% and -0.916%
6,CCN1CCN(c2cc3c(cc2F)c(=O)c(C(=O)O)cn3C2CC2)CC1,19.5%

# Same assay, conditions: HTB85 osteosarcoma cells, drug combinations, measured here: with cisplatin IC20, at 5 µM, stronger effect = higher value
row,SMILES,inhibition
1,O=C(O)P(=O)(O)O,-22.8%
2,C[C@H]1COc2c(C3(N)CC3)c(F)cc3c(=O)c(C(=O)O)cn1c23,-41%
3,Nc1nc2c(ncn2CCC(CO)CO)c(=O)[nH]1,-9.05% and -28%
4,CN(C)/N=N/c1nc[nH]c1C(N)=O,-16% and -61.7%
5,CC1CCc2cc(F)cc3c(=O)c(C(=O)O)cn1c23 (configuration not stated),-23.6% and -6.11%
6,CCN1CCN(c2cc3c(cc2F)c(=O)c(C(=O)O)cn3C2CC2)CC1,-34%
